# Laboratory results taken from PubChem BioAssay (NCI).
# “And” between values parts separate entries of the source, which are not always exact repeats. Identical values can stand only once. The panel holds about 83,000 compounds, 20% with a hit somewhere; the sample as a whole holds those more often.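 Assay: single dose, 48 h. Readout: percent growth (0 = no net growth; negative = cell death). Active: <10.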 The source made the active and inactive calls.
# Tests used:
# Assay in all cases: NCI-60 one-dose screen, 48 h (100 = growth as untreated, 0 = no growth, -100 = all killed)
# DU-145 prostate = test system: DU-145 prostate
# K-562 leukemia = test system: K-562 leukemia
# MALME-3M melanoma = test system: MALME-3M melanoma
# MDA-MB-231 breast = test system: MDA-MB-231 breast
# RXF 393 renal = test system: RXF 393 renal
# SF-268 CNS = test system: SF-268 CNS
# SF-295 CNS = test system: SF-295 CNS
# SF-539 CNS = test system: SF-539 CNS
# UACC-257 melanoma = details: 10 µM unless noted
# M14 melanoma = test system: M14 melanoma
compound,measurement,setting,value
C[n+]1c(/C=C/c2ccc([N+](=O)[O-])cc2)ccc2ccccc21,growth,DU-145 prostate; 10 µM unless noted,104% (inactive)
same,growth,K-562 leukemia; 10 µM unless noted,88.7% (inactive)
same,growth,MALME-3M melanoma; 10 µM unless noted,90.9% (inactive)
same,growth,MDA-MB-231 breast; 10 µM unless noted,115% (inactive)
same,growth,RXF 393 renal; 10 µM unless noted,92.9% (inactive)
same,growth,SF-268 CNS; 10 µM unless noted,102% (inactive)
same,growth,SF-295 CNS; 10 µM unless noted,100% (inactive)
same,growth,SF-539 CNS; 10 µM unless noted,103% (inactive)
same,growth,UACC-257 melanoma,106% (inactive)
same,growth,M14 melanoma; 10 µM unless noted,101% (inactive)
O=C1c2ccccc2C(=O)c2sc(Nc3cccc(Cl)c3)nc21,growth,DU-145 prostate; 10 µM unless noted,-93.9% (active)
same,growth,K-562 leukemia; 10 µM unless noted,6.87% (active)
same,growth,MALME-3M melanoma; 10 µM unless noted,-89.9% (active)
same,growth,MDA-MB-231 breast; 10 µM unless noted,-8.62% (active)
same,growth,RXF 393 renal; 10 µM unless noted,-11.5% (active)
same,growth,SF-268 CNS; 10 µM unless noted,-7.47% (active)
same,growth,SF-295 CNS; 10 µM unless noted,66.2% (inactive)
same,growth,SF-539 CNS; 10 µM unless noted,-91.5% (active)
same,growth,UACC-257 melanoma,-74.9% (active)
same,growth,M14 melanoma; 10 µM unless noted,-89.1% (active)
O=C(Nc1cccc(Br)c1)Oc1cccc2cccnc12,growth,DU-145 prostate; 10 µM,115% (inactive)
same,growth,DU-145 prostate; 100 µM,35.6% (inactive)
same,growth,K-562 leukemia; 10 µM,109% (inactive)
same,growth,K-562 leukemia; 100 µM,12.6% (inactive)
same,growth,MALME-3M melanoma; 10 µM,114% (inactive)
same,growth,MALME-3M melanoma; 100 µM,7.15% (active)
same,growth,MDA-MB-231 breast; 10 µM,98.4% (inactive)
same,growth,MDA-MB-231 breast; 100 µM,15.1% (inactive)
same,growth,RXF 393 renal; 10 µM,106% (inactive)
same,growth,RXF 393 renal; 100 µM,55.6% (inactive)
same,growth,SF-268 CNS; 10 µM,107% (inactive)
same,growth,SF-268 CNS; 100 µM,20.9% (inactive)
same,growth,SF-295 CNS; 10 µM,97.4% (inactive)
same,growth,SF-295 CNS; 100 µM,9.21% (active)
same,growth,SF-539 CNS; 10 µM,97.1% (inactive)
same,growth,SF-539 CNS; 100 µM,9.58% (active)
same,growth,UACC-257 melanoma,7.41% [100 µM] (active)
same,growth,M14 melanoma; 10 µM,99.4% (inactive)
same,growth,M14 melanoma; 100 µM,16% (inactive)
N#CC1C(=O)SC2c3ccccc3C(=O)c3ccccc3C12 (configuration not stated),growth,DU-145 prostate; 10 µM unless noted,107% (inactive)
same,growth,K-562 leukemia; 10 µM unless noted,94.9% (inactive)
same,growth,MALME-3M melanoma; 10 µM unless noted,101% (inactive)
same,growth,MDA-MB-231 breast; 10 µM unless noted,98% (inactive)
same,growth,RXF 393 renal; 10 µM unless noted,101% (inactive)
same,growth,SF-268 CNS; 10 µM unless noted,101% (inactive)
same,growth,SF-295 CNS; 10 µM unless noted,113% (inactive)
same,growth,SF-539 CNS; 10 µM unless noted,114% (inactive)
same,growth,UACC-257 melanoma,101% (inactive)
same,growth,M14 melanoma; 10 µM unless noted,109% (inactive)
CCC1OC(OC)C=CC1=O (configuration not stated),growth,DU-145 prostate; 10 µM unless noted,107% (inactive)
same,growth,K-562 leukemia; 10 µM unless noted,87.2% (inactive)
same,growth,MALME-3M melanoma; 10 µM unless noted,99.9% (inactive)
same,growth,MDA-MB-231 breast; 10 µM unless noted,106% (inactive)
same,growth,RXF 393 renal; 10 µM unless noted,113% (inactive)
same,growth,SF-268 CNS; 10 µM unless noted,108% (inactive)
same,growth,SF-295 CNS; 10 µM unless noted,98.1% (inactive)
same,growth,SF-539 CNS; 10 µM unless noted,101% (inactive)
same,growth,UACC-257 melanoma,117% (inactive)
same,growth,M14 melanoma; 10 µM unless noted,104% (inactive)
O=C1c2ccccc2C(=O)c2sc(Nc3ccc(Cl)cc3)nc21,growth,DU-145 prostate; 10 µM unless noted,-78.3% (active)
same,growth,K-562 leukemia; 10 µM unless noted,4.83% (active)
same,growth,MALME-3M melanoma; 10 µM unless noted,-79.6% (active)
same,growth,MDA-MB-231 breast; 10 µM unless noted,6.43% (active)
same,growth,RXF 393 renal; 10 µM unless noted,17% (inactive)
same,growth,SF-268 CNS; 10 µM unless noted,42% (inactive)
same,growth,SF-295 CNS; 10 µM unless noted,98.4% (inactive)
same,growth,SF-539 CNS; 10 µM unless noted,2.24% (active)
same,growth,UACC-257 melanoma,-16% (active)
same,growth,M14 melanoma; 10 µM unless noted,-2.34% (active)
Cc1ccc2nc(C[n+]3ccc4ccccc4c3)ccc2c1,growth,DU-145 prostate; 10 µM unless noted,76% (inactive)
same,growth,K-562 leukemia; 10 µM unless noted,44.2% (inactive)
same,growth,MALME-3M melanoma; 10 µM unless noted,61.2% (inactive)
same,growth,MDA-MB-231 breast; 10 µM unless noted,73.5% (inactive)
same,growth,RXF 393 renal; 10 µM unless noted,93.6% (inactive)
same,growth,SF-268 CNS; 10 µM unless noted,70.4% (inactive)
same,growth,SF-295 CNS; 10 µM unless noted,59% (inactive)
same,growth,SF-539 CNS; 10 µM unless noted,71.9% (inactive)
same,growth,UACC-257 melanoma,24.9% (inactive)
same,growth,M14 melanoma; 10 µM unless noted,45.8% (inactive)
COc1cc(NS(C)(=O)=O)ccc1Nc1c2ccccc2nc2ccccc12,growth,DU-145 prostate; 10 µM unless noted,-34.4% [2.5 µM] (active)
same,growth,K-562 leukemia; 2.5 µM,29.2% (inactive)
same,growth,K-562 leukemia; 10 µM,0.97% (active) and 16.8% (inactive) and 23.4% (inactive)
same,growth,MALME-3M melanoma; 2.5 µM,43.4% (inactive)
same,growth,MALME-3M melanoma; 10 µM,-25.4% (active) and 20.4% (inactive) and 25.4% (inactive)
same,growth,MDA-MB-231 breast; 10 µM unless noted,98.2% [2.5 µM] (inactive)
same,growth,RXF 393 renal; 10 µM unless noted,6.88% [2.5 µM] (active)
same,growth,SF-268 CNS; 2.5 µM,35.1% (inactive)
same,growth,SF-268 CNS; 10 µM,25.1% (inactive) [middle of 4 runs]
same,growth,SF-295 CNS; 10 µM unless noted,3.7% [2.5 µM] (active)
same,growth,SF-539 CNS; 10 µM unless noted,-34.3% [2.5 µM] (active)
same,growth,UACC-257 melanoma,5.31% [2.5 µM] (active)
same,growth,M14 melanoma; 10 µM unless noted,8.39% (active) [middle of 4 runs]
N[C@H](C(=O)O)[C@@H]1CC(Cl)=NO1,growth,DU-145 prostate; 10 µM unless noted,37.7% [20 µM] (inactive)
same,growth,K-562 leukemia; 10 µM unless noted,20% [20 µM] (inactive)
same,growth,MALME-3M melanoma; 10 µM unless noted,33.5% [20 µM] (inactive)
same,growth,MDA-MB-231 breast; 10 µM unless noted,43.4% [20 µM] (inactive)
same,growth,RXF 393 renal; 10 µM unless noted,48.7% [20 µM] (inactive)
same,growth,SF-268 CNS; 10 µM unless noted,25.5% [20 µM] (inactive)
same,growth,SF-295 CNS; 10 µM unless noted,31.2% [20 µM] (inactive)
same,growth,SF-539 CNS; 10 µM unless noted,21.4% [20 µM] (inactive)
same,growth,UACC-257 melanoma,39.1% [20 µM] (inactive)
same,growth,M14 melanoma; 10 µM unless noted,16.9% [20 µM] (inactive)
NC(=S)N/N=C\c1nccc2c(C(F)(F)C(F)(F)C(F)(F)F)cccc12,growth,DU-145 prostate; 10 µM unless noted,1.56% (active)
same,growth,K-562 leukemia; 10 µM unless noted,4.7% (active)
same,growth,MALME-3M melanoma; 10 µM unless noted,-3.69% (active)
same,growth,MDA-MB-231 breast; 10 µM unless noted,36.9% (inactive)
same,growth,RXF 393 renal; 10 µM unless noted,-11.7% (active)
same,growth,SF-268 CNS; 10 µM unless noted,13% (inactive)
same,growth,SF-295 CNS; 10 µM unless noted,7.4% (active)
same,growth,SF-539 CNS; 10 µM unless noted,-10.3% (active)
same,growth,UACC-257 melanoma,-18.2% (active)
same,growth,M14 melanoma; 10 µM unless noted,-19.2% (active)
